# Experiments:
# Experiment in all cases: PBM binding z-score (relative to random genomic background probes); higher = stronger binding; sequences stand for … in GC…GCGATTGACAGCGTAGAATGAAGG
# [1] = test system: FXR:RXRa (NR concentration 270 nM, RXRa partner concentration 90 nM)
# How it was run: (§1)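 Custom Agilent 4×180K protein-binding microarrays carried double-stranded probes. Their 34-nt variable regions held direct-repeat seeds, single-nucleotide variants, half-site ablations and random human genomic background sequences. Arrays were incubated 1 h with ligand-free nuclear receptor dimers in PBS pH 7.4, 2% milk, 0.02% Triton X-100, 1 mM DTT, 0.2 mg/mL BSA and 0.4 mg/ml salmon testes DNA. Antibodies against each partner (one per run) detected binding, and scanned fluorescence was regression-normalized. Binding z-scores use random background probes as reference.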
# [2] = test system: LXRa:RXRa (NR concentration 270 nM, RXRa partner concentration 90 nM)
# How it was run: as §1
# [3] = test system: LXRa homodimer (NR concentration 270 nM)
# How it was run: as §1
# [4] = test system: LXRb:RXRa (NR concentration 270 nM, RXRa partner concentration 90 nM)
# How it was run: as §1
# [5] = test system: LXRb homodimer (NR concentration 270 nM)
# How it was run: as §1
# [6] = test system: PPARa:RXRa (NR concentration 270 nM, RXRa partner concentration 90 nM)
# How it was run: as §1
# [7] = test system: PPARg:RXRa (NR concentration 180 nM, RXRa partner concentration 90 nM)
# How it was run: as §1
# [8] = test system: PPARg:RXRa 270nM:90nM, anti-RXR (NR concentration 270 nM, RXRa partner concentration 90 nM)
# How it was run: as §1
# [9] = test system: PPARg:RXRa 30nM:10nM, anti-RXR (NR concentration 30 nM, RXRa partner concentration 10 nM)
# How it was run: as §1
# [10] = test system: PPARg:RXRa 90nM:30nM, anti-RXR (NR concentration 90 nM, RXRa partner concentration 30 nM)
# How it was run: as §1
sequence,measurement,setting,value
ACTATTAGTTGCGACGAGGGCAACCGATAGGTTG,PBM binding z-score,[1],0.025
same,PBM binding z-score,[2],-0.176
same,PBM binding z-score,[3],-0.51
same,PBM binding z-score,[4],-0.131
same,PBM binding z-score,[5],-0.0376
same,PBM binding z-score,[6],0.201
same,PBM binding z-score,[7],0.576
same,PBM binding z-score,[8],0.00262
same,PBM binding z-score,[9],-0.168
same,PBM binding z-score,[10],0.0381
TCGAGTAGGTTAGTCGGGGCATGCAGCCAACATA,PBM binding z-score,[1],-0.0547
same,PBM binding z-score,[2],0.104
same,PBM binding z-score,[3],-0.427
same,PBM binding z-score,[4],0.0747
same,PBM binding z-score,[5],-0.894
same,PBM binding z-score,[6],0.523
same,PBM binding z-score,[7],0.2
same,PBM binding z-score,[8],0.809
same,PBM binding z-score,[9],0.702
same,PBM binding z-score,[10],0.884
CATACTGGGCCATCAGGTCATTGATATCAACGTT,PBM binding z-score,[1],1.86
same,PBM binding z-score,[2],1.46
same,PBM binding z-score,[3],1.4
same,PBM binding z-score,[4],1.75
same,PBM binding z-score,[5],0.36
same,PBM binding z-score,[6],2.86
same,PBM binding z-score,[7],2.91
same,PBM binding z-score,[8],3.57
same,PBM binding z-score,[9],1.42
same,PBM binding z-score,[10],2.43
CGTGCAAGGTCAATGCTAGGTCAGTGAAAGCATT,PBM binding z-score,[1],6.79
same,PBM binding z-score,[2],5.7
same,PBM binding z-score,[3],1.91
same,PBM binding z-score,[4],4.42
same,PBM binding z-score,[5],0.212
same,PBM binding z-score,[6],5.53
same,PBM binding z-score,[7],4.26
same,PBM binding z-score,[8],5.03
same,PBM binding z-score,[9],1.47
same,PBM binding z-score,[10],3.77
GCATATGGGTAATACAAGGTGAAAGTCCGATTGT,PBM binding z-score,[1],0.428
same,PBM binding z-score,[2],1.27
same,PBM binding z-score,[3],0.16
same,PBM binding z-score,[4],0.226
same,PBM binding z-score,[5],-0.552
same,PBM binding z-score,[6],1.46
same,PBM binding z-score,[7],0.928
same,PBM binding z-score,[8],1.03
same,PBM binding z-score,[9],0.412
same,PBM binding z-score,[10],0.777
GGAACAAGGGCAAAGTTGATAGCATCTGTCGACG,PBM binding z-score,[1],0.623
same,PBM binding z-score,[2],0.618
same,PBM binding z-score,[3],-0.274
same,PBM binding z-score,[4],0.612
same,PBM binding z-score,[5],-0.0187
same,PBM binding z-score,[6],3.56
same,PBM binding z-score,[7],5.8
same,PBM binding z-score,[8],6.3
same,PBM binding z-score,[9],5.66
same,PBM binding z-score,[10],6.8
CGTCAAAGTTCAACTAAGGTAACATAAAGCACGC,PBM binding z-score,[1],7
same,PBM binding z-score,[2],6.17
same,PBM binding z-score,[3],4.4
same,PBM binding z-score,[4],4.25
same,PBM binding z-score,[5],1.93
same,PBM binding z-score,[6],5.1
same,PBM binding z-score,[7],5.41
same,PBM binding z-score,[8],5.57
same,PBM binding z-score,[9],2.61
same,PBM binding z-score,[10],4.55
CCTACTGGGCCATTCAGAGGTCATTGAACATATG,PBM binding z-score,[1],2.73
same,PBM binding z-score,[2],4.42
same,PBM binding z-score,[3],6.32
same,PBM binding z-score,[4],4.04
same,PBM binding z-score,[5],0.612
same,PBM binding z-score,[6],4.06
same,PBM binding z-score,[7],2.51
same,PBM binding z-score,[8],3.47
same,PBM binding z-score,[9],1.18
same,PBM binding z-score,[10],2.51
GCTATTAGTTGAAAGGGCAACGGAATGATTCTCG,PBM binding z-score,[1],0.364
same,PBM binding z-score,[2],0.524
same,PBM binding z-score,[3],0.225
same,PBM binding z-score,[4],0.73
same,PBM binding z-score,[5],-0.171
same,PBM binding z-score,[6],2.5
same,PBM binding z-score,[7],2.45
same,PBM binding z-score,[8],4.33
same,PBM binding z-score,[9],2.24
same,PBM binding z-score,[10],4.02
ACTACAGGGTCACTAGGCCAGAGTAGGTACGAAT,PBM binding z-score,[1],6.17
same,PBM binding z-score,[2],3.51
same,PBM binding z-score,[3],-0.237
same,PBM binding z-score,[4],3.18
same,PBM binding z-score,[5],0.0917
same,PBM binding z-score,[6],5.65
same,PBM binding z-score,[7],7.54
same,PBM binding z-score,[8],5.96
same,PBM binding z-score,[9],2.62
same,PBM binding z-score,[10],5.05
ACTAGCAGGCCAAGGGACACTCAAGATTAGTCCG,PBM binding z-score,[1],-0.455
same,PBM binding z-score,[2],-0.514
same,PBM binding z-score,[3],-0.423
same,PBM binding z-score,[4],-0.897
same,PBM binding z-score,[5],-0.655
same,PBM binding z-score,[6],-0.248
same,PBM binding z-score,[7],1.88
same,PBM binding z-score,[8],1.99
same,PBM binding z-score,[9],0.906
same,PBM binding z-score,[10],1.86
ATCGGAAGGTCGACGAGGTGAGTATACACCGTTT,PBM binding z-score,[1],1.65
same,PBM binding z-score,[2],0.953
same,PBM binding z-score,[3],-0.358
same,PBM binding z-score,[4],0.827
same,PBM binding z-score,[5],-0.58
same,PBM binding z-score,[6],2.18
same,PBM binding z-score,[7],1.06
same,PBM binding z-score,[8],0.751
same,PBM binding z-score,[9],-0.112
same,PBM binding z-score,[10],0.452
CCAGACAGGTGAGAAGGTTACTCAGCCTCGATTA,PBM binding z-score,[1],0.207
same,PBM binding z-score,[2],0.568
same,PBM binding z-score,[3],-0.0205
same,PBM binding z-score,[4],0.724
same,PBM binding z-score,[5],-0.277
same,PBM binding z-score,[6],1.54
same,PBM binding z-score,[7],0.536
same,PBM binding z-score,[8],0.872
same,PBM binding z-score,[9],0.0606
same,PBM binding z-score,[10],0.56
TGAATGAGGTTATAAGAGCAGGGAACGTTGCAAA,PBM binding z-score,[1],1.63
same,PBM binding z-score,[2],1.78
same,PBM binding z-score,[3],-0.152
same,PBM binding z-score,[4],0.923
same,PBM binding z-score,[5],-0.0285
same,PBM binding z-score,[6],2.86
same,PBM binding z-score,[7],1.32
same,PBM binding z-score,[8],2.13
same,PBM binding z-score,[9],0.717
same,PBM binding z-score,[10],1.52
TCTTGGAGATCAATAGAGGTTAAGAAAGTGCGCT,PBM binding z-score,[1],1.28
same,PBM binding z-score,[2],3.82
same,PBM binding z-score,[3],0.422
same,PBM binding z-score,[4],2.09
same,PBM binding z-score,[5],-0.451
same,PBM binding z-score,[6],1.94
same,PBM binding z-score,[7],-0.159
same,PBM binding z-score,[8],1.27
same,PBM binding z-score,[9],2.09
same,PBM binding z-score,[10],1.59
TCTTGTAGAGCAGCAGGTTAAGAAAGCTGGCCAA,PBM binding z-score,[1],-0.000312
same,PBM binding z-score,[2],-0.0132
same,PBM binding z-score,[3],-1.04
same,PBM binding z-score,[4],-0.257
same,PBM binding z-score,[5],-1.45
same,PBM binding z-score,[6],0.529
same,PBM binding z-score,[7],-0.553
same,PBM binding z-score,[8],1.04
same,PBM binding z-score,[9],1.29
same,PBM binding z-score,[10],1.01
TCGAATAGGTTAGGGGCATTCAGAATGGCGTCGA,PBM binding z-score,[1],0.35
same,PBM binding z-score,[2],0.807
same,PBM binding z-score,[3],-0.0676
same,PBM binding z-score,[4],1.26
same,PBM binding z-score,[5],0.0688
same,PBM binding z-score,[6],1.49
same,PBM binding z-score,[7],0.443
same,PBM binding z-score,[8],2.13
same,PBM binding z-score,[9],2.93
same,PBM binding z-score,[10],2.56
CGTCGAAGGTCAGCAGGTCAGTGAAAGCGACGTG,PBM binding z-score,[1],5.54
same,PBM binding z-score,[2],3.8
same,PBM binding z-score,[3],0.42
same,PBM binding z-score,[4],3.06
same,PBM binding z-score,[5],-0.433
same,PBM binding z-score,[6],4.76
same,PBM binding z-score,[7],4.28
same,PBM binding z-score,[8],4.81
same,PBM binding z-score,[9],1.5
same,PBM binding z-score,[10],2.88
CCTACTGCGCCAAAGGTCATTGATTCCAATGCTC,PBM binding z-score,[1],5.29
same,PBM binding z-score,[2],5.64
same,PBM binding z-score,[3],5.34
same,PBM binding z-score,[4],5.07
same,PBM binding z-score,[5],1.91
same,PBM binding z-score,[6],5.47
same,PBM binding z-score,[7],6.88
same,PBM binding z-score,[8],7.67
same,PBM binding z-score,[9],6.56
same,PBM binding z-score,[10],7.79
ATCTCTAGGTAATGTTCAGTGAAAGATCGATAGA,PBM binding z-score,[1],0.347
same,PBM binding z-score,[2],0.554
same,PBM binding z-score,[3],0.048
same,PBM binding z-score,[4],0.107
same,PBM binding z-score,[5],1.09
same,PBM binding z-score,[6],0.239
same,PBM binding z-score,[7],0.489
same,PBM binding z-score,[8],0.323
same,PBM binding z-score,[9],0.558
same,PBM binding z-score,[10],0.276
CCAGACAGGTGAGAAGGTAACTCTGCCTCGATTA,PBM binding z-score,[1],0.00014
same,PBM binding z-score,[2],0.0948
same,PBM binding z-score,[3],-0.229
same,PBM binding z-score,[4],0.114
same,PBM binding z-score,[5],-0.103
same,PBM binding z-score,[6],0.793
same,PBM binding z-score,[7],0.466
same,PBM binding z-score,[8],0.906
same,PBM binding z-score,[9],-0.293
same,PBM binding z-score,[10],0.346
ATCTCTAGCTAAGACTCAGTTCAGTGAAGAACGC,PBM binding z-score,[1],0.167
same,PBM binding z-score,[2],0.272
same,PBM binding z-score,[3],0.317
same,PBM binding z-score,[4],-0.057
same,PBM binding z-score,[5],0.629
same,PBM binding z-score,[6],-0.233
same,PBM binding z-score,[7],-0.0864
same,PBM binding z-score,[8],-0.493
same,PBM binding z-score,[9],-0.13
same,PBM binding z-score,[10],-0.144
ACAGACAGGTGAGTGAATGTAACTCAGCTGGACG,PBM binding z-score,[1],-0.0424
same,PBM binding z-score,[2],-0.166
same,PBM binding z-score,[3],-0.418
same,PBM binding z-score,[4],-0.486
same,PBM binding z-score,[5],-0.454
same,PBM binding z-score,[6],0.0946
same,PBM binding z-score,[7],0.779
same,PBM binding z-score,[8],-0.286
same,PBM binding z-score,[9],-0.216
same,PBM binding z-score,[10],-0.145
CAGCCTCGGTCAGGGCCAGTATAGGAGGAACGTT,PBM binding z-score,[1],-0.344
same,PBM binding z-score,[2],-0.223
same,PBM binding z-score,[3],-0.491
same,PBM binding z-score,[4],-0.601
same,PBM binding z-score,[5],-1.46
same,PBM binding z-score,[6],-0.701
same,PBM binding z-score,[7],-0.243
same,PBM binding z-score,[8],-1.13
same,PBM binding z-score,[9],-1.22
same,PBM binding z-score,[10],-1.45

# From the supplement of paper PMC6555819
